SW480 rereplic: inducers of DNA re-replication in SW480 colon cancer cells | AID 624297 | 1.8% of 340,000 active | Potency, µM (highest dose often 46.1 µM), most hits filed as activators | SW480 DNA re-replication, Hoechst DNA content imaging, 48 h; further: nearly all actives have a fitted effect of over 55% in size
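Quantitative HTS format with DMSO vehicle controls; 48 hr drug incubation at 37 C, then 40 min Hoechst staining and scanning imager measurement at 405 nm excitation.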
Mito fusion act: blocks mitochondrial division or promotes mitochondrial fusion; S. cerevisiae fusion-defective mutant growth rescue, CellTiterGlo 48 h; Potency, µM (doses to about 46.1 µM), actives largely listed as activators; 0.23% of 320,000 active; AID 485298; further: nearly all actives have a fitted effect of over 45% in size
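Compounds are tested for their ability to restore growth of mitochondrial fusion-defective yeast strains at non-permissive 37C in YPEG medium over 48 hours. Viability is quantified by luciferase luminescence.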
MCF10A rerep: inducers of DNA re-replication in MCF 10A breast cells | Potency, µM (top dose mostly 46.1 µM), most hits filed as activators | 2.9% of 350,000 active | MCF 10A DNA re-replication, Hoechst nuclear intensity, 48 h; further: nearly all actives have a fitted effect of over 50% in size
a7 integrin act: activates integrin-mediated alleviation for muscular dystrophy; alpha7betagal myoblasts, beta-gal FDG fluorescence, 48 h; 0.064% of 350,000 active; Potency, µM (series often up to 38.3 µM), actives largely listed as activators; further: nearly all actives have a fitted effect of over 60% in size
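Alpha7betagal+/- myoblasts (passage 13) were plated 16-24 hr, then exposed to compounds (1:260 dilution of DMSO stock) for 48 hours at 37C. After MPER lysis, β-galactosidase reporter activity was read as FDG fluorescence (ex 480/em 540) after 30 minutes.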
A-T KAP1 phos: candidate therapy for ataxia-telangiectasia; F2112 A-T fibroblasts, KAP-1 phosphorylation AlphaLISA; neocarzinostatin DNA damage 30 min before lysis; Potency, µM (highest dose often 57.5 µM), hits mostly activators; 0.19% of 320,000 active; further: nearly all actives have a fitted effect of over 45% in size
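ATM-like activity read as KAP-1 phosphorylation via AlphaLISA donor/acceptor antibody pairs after lysis and 6 hr at 25C. Cells were ATM-null patient fibroblasts (F2112, hTERT), dosed 60 min, then exposed to the DSB inducer NCS for 30 min.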
Hits are given with their value; . = inactive; ? = inconclusive; / = no result shown; [ ] = another dose, or the depositor's remark. In the library only some 4.2% were active in any assay of this set; here they are far more common. The call rests on the fitted dose curve; in most records, active means well fitted activation curve with a large enough effect; inconclusive means small, poorly fitted or top-dose-only effect; inactive means no such curve, though single readings can be large or run the other way.

SMILES | SW480 rereplic | Mito fusion act | MCF10A rerep | a7 integrin act | A-T KAP1 phos
CCOc1ccccc1/C=N/Nc1nc2c(N)ncnc2n1[C@H]1O[C@@H](CO)[C@H](O)[C@@H]1O | 8.2µM | . | . | . | .
CCOC(=O)C1CCCN(C(=O)CNS(=O)(=O)c2ccc(Br)s2)C1 (stereo not drawn) | . | . | . | 2µM | .
N#C/C(=C/c1ccc([N+](=O)[O-])cc1)C(=O)Nc1ccccc1O | . | . | . | . | .
Cn1cc(/C=N/NC(=O)c2cccc([N+](=O)[O-])c2)c2ccccc21 | . | . | . | . | .
COc1ccc(N(C(=O)c2snc(C(N)=O)c2N)C(C(=O)NCc2ccccc2)c2ccc(O)cc2)cc1 (stereo not drawn) | . | . | ? | . | .
Cn1ncc2c(Nc3ccccc3Cl)nc(Nc3ccccc3Cl)nc21 | . | . | 18µM | . | .
CCOC(=O)Cc1csc(NC(NC(=O)OCC)(C(=O)OCC)C(F)(F)F)n1 (stereo not drawn) | . | / | . | . | /
COC(=O)N1C(=O)[C@](c2ccc(Cl)cc2)(C(C)C)N1C(=O)OC | ? | . | ? | ? | .
CC1CCN(c2ccc(N3C(=O)C4CCCCC4C3=O)cc2[N+](=O)[O-])CC1 (stereo not drawn) | . | . | ? | . | .
Cc1ccccc1CNC(=O)CN1C(=O)c2ccccc2S1(=O)=O | . | . | . | . | .
COc1ccccc1NS(=O)(=O)c1ccc(C)c(C(=O)NCC(c2cccs2)N2CCOCC2)c1 (stereo not drawn) | . | / | . | . | /
CC1CN(CC(O)COC(c2ccc(Cl)cc2)c2ccc(Cl)cc2)CC(C)O1 (stereo not drawn) | . | . | 7.3µM | . | .
Cc1cc(C)c2nc(C)cc(N/N=C/c3ccc(O)cc3)c2c1 | 4.1µM | . | 15µM | . | .
Cc1ccc(OCCN2C(=O)C(=O)c3cc(C)ccc32)cc1 | 13µM | . | 7.3µM | . | .
O=C(CNC(=O)N1CC(=O)Nc2ccccc21)Nc1nccs1 | . | . | . | . | .
COc1cccc(C(=O)Nc2cccc3c2ccc2cccn23)c1 | 16µM | . | ? | . | .
OCC1OC(n2cnc3c(/C=C(\O)c4ccccc4)ncnc32)C(O)C1O (stereo not drawn) | ? | / | 5.8µM | . | /
O=C1OCCC1=COCCCCCOC=C1CCOC1=O | / | / | / | . | /
Cc1[nH]nc(-c2ccc(OCc3cnn(-c4ccccc4)c3)c(C)c2O)c1Oc1ccccc1 | ? | . | 16µM | . | .
N#C/C(=C/c1ccc(O)c([N+](=O)[O-])c1)C(=O)Nc1ccccc1 | 6.51µM | ? | 4.61µM | . | .
Cc1cccc(N(C)S(=O)(=O)c2ccc(-c3cc(C)no3)s2)c1 | 0.82µM | . | ? | . | .
COc1cc(O)c(CC=C(C)C)c(O)c1C(=O)CCc1ccc(O)cc1 | ? | . | 6.5µM | . | .
Oc1c(C(c2ccccc2)N2CCOCC2)ccc2ccccc12 (stereo not drawn) | ? | / | 16.4µM | . | /
Nc1ccn([C@@H]2O[C@H](CO)[C@H](O)C2(F)F)c(=O)n1 | ? | / | . | / | /
Cc1ccc(OCC(=O)Nc2ccc(C)c(F)c2)c([N+](=O)[O-])n1 | . | . | . | . | .
SMILES | SW480 rereplic | Mito fusion act | MCF10A rerep | a7 integrin act | A-T KAP1 phos
O=C(NNC(=O)C1[C@H]2CCCC[C@@H]12)c1ccc(=O)oc1 (stereo partly drawn) | 2.31µM | . | . | . | .
CCN(CC)C(=O)[C@H]1C[C@H](CC(=O)NC/C=C(\C)CCC=C(C)C)C(=O)N2CCc3c([nH]c4cc(-c5ccco5)ccc34)[C@]12C | .[9.22 µM] | / | 21µM | . | .[11.5 µM]
CCN1C(=O)c2cccc3c(S(=O)(=O)Nc4ccncc4)ccc1c23 | . | . | . | . | /
CC(=O)CCC1C2C(O)C(C(C)C)C(OC(=O)/C=C/c3ccccc3)CC12C (stereo not drawn) | . | 3.5µM | . | . | .
CCCNC(=O)c1nnsc1S(=O)(=O)c1ccc(Cl)cc1 | 7.3µM | . | 2.3µM | . | .
COc1cc(-c2ccc3sc(-c4ccsc4)c(C#CCO)c3c2)cc(OC)c1OC | . | ? | 12µM | . | .
O=C(NC1CC1)c1cccc(NC(=O)c2cc(S(=O)(=O)N3CCOCC3)ccc2Cl)c1 | . | . | . | ? | .
C=C1C(=O)O[C@@H]2[C@@H]1CC/C(C)=C\CC[C@@]1(C)O[C@H]21 | . | / | 12µM | / | /
